A selection: hits, their analogues and other compounds. The true share with any hit is near 12%.
SARS PLP yeast: qHTS of Yeast-based Assay for SARS-CoV PLP | S. cerevisiae expressing SARS-CoV PLpro, growth rescue | Potency, µM (series often up to 32.9 µM), usual class: activators | actives 0.19% (n = 330,000); calls by dose curve; also: nearly all actives have a fitted effect of over 55% in size
Pf growth 48h: Primary qHTS for delayed death inhibitors of the malarial parasite plastid, 48 hour incubation | P. falciparum luciferase growth in erythrocytes, 48 h | Potency, µM (titrated, usually from 28.7 µM), usual class: inhibitors | actives 5.9% (n = 310,000) | AID 504832, 2011
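Erythrocytes infected with P. falciparum carrying an integrated firefly luciferase reporter (2% hematocrit, 0.1% parasitemia final) were exposed to compounds in RPMI 1640 with 0.5% Albumax at 37 C, 5% CO2. Growth inhibition was scored as reduced luminescence.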
NS1 inh: qHTS Assay for Inhibitors of Influenza NS1 Protein Function; actives 0.4% (n = 270,000); Potency, µM (series often up to 46.1 µM); calls by dose curve; also: actives are rising curves; nearly all actives have a fitted effect of over 50% in size
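OD600 was taken as the measure of yeast growth restored by compound in an NS1-expressing S. cerevisiae strain. Cells had been washed out of glucose medium and diluted 1:100 into galactose -URA medium, pH 6.0.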
AMA1 RON2 block: qHTS for Inhibitors of AMA1-RON; Towards Development of Antimalarial Drug Lead: Primary Screen. Plasmodium falciparum AMA1 (3D7) - RON2 peptide interaction. AlphaScreen AMA1-biotinylated RON2 peptide binding. Potency, µM (doses to about 58.2 µM), most hits filed as inhibitors. actives 0.2% (n = 360,000). AID 720542, 2013; also: nearly all actives have a fitted effect of over 45% in size
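AMA1 (3D7) with his tag at 25 nM final met compounds first, then biotinylated RON2 peptide at 25 nM; detection used donor plus acceptor beads, 10 µg/mL apiece, read by AlphaScreen after 30 min at room temperature.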
Pf growth 96h: Primary qHTS for delayed death inhibitors of the malarial parasite plastid, 96 hour incubation; actives 6.9% (n = 320,000); P. falciparum luciferase reporter growth, 96 h; Potency, µM (titrated, usually from 28.7 µM), most hits filed as inhibitors
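P. falciparum expressing integrated firefly luciferase grown in erythrocytes (2% hematocrit, 0.05% parasitemia final) with compounds for 96 hours at 37 C, 5% CO2. Growth inhibition read as loss of luminescence after adding luciferase detection reagent.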
HCV inh: qHTS Assay for Inhibitors of Hepatitis C Virus (HCV); Huh7.5.1 HCVcc-Cre infection, luciferase reporter, 44 h; Potency, µM (top dose mostly 41.8 µM), actives largely listed as inhibitors; actives 3.4% (n = 340,000)
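After 44 h co-culture of compound, cells and HCVcc-Cre (~0.5 moi), substrate is added for 15 min at room temperature and luciferase measured over 15 sec. Cells were seeded at 1,000/well and pre-cultured 4 h.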
Large screens that a line does not name were inactive. Unless noted, calls follow the shape of the dose curve; as a rule, active = well fitted curve in the direction sought with a large enough effect; inconclusive = small, poorly fitted or top-dose-only effect, or another doubt; inactive = no such curve, though single readings can be large; an effect the other way counts as inactive or inconclusive.

Cc1ccc(CN2CCc3[nH]c(=O)[nH]c(=O)c3C2)cc1	Pf growth 96h 1.2µM
O=C(Nc1nnc(Cc2ccc(F)cc2)s1)Nc1ccccc1F	Pf growth 96h 11.7µM
CCCSC1=C(C#N)C(c2cccs2)C(C(=O)Nc2ccccc2)=C(C)N1 (stereo unspecified)	Pf growth 48h 8.3µM, HCV inh 11µM
COc1ccc(/C=C/c2ccccc2)cc1[C@H]1[C@@H]2C=CCC[C@@]2(C)C(=O)N1Cc1ccccc1	Pf growth 48h 10.4µM, NS1 inh inconclusive, Pf growth 96h inconclusive
COc1ccc(S(=O)(=O)N2CCCCC2)cc1NC(=O)c1ccc(Cl)nc1	Pf growth 48h 14.7µM, Pf growth 96h inconclusive (no result: NS1 inh)
COc1cc(/C=C2\C(=O)NN(c3ccccc3)C2=O)ccc1OCC(N)=O	none (no result: NS1 inh, AMA1 RON2 block, HCV inh)
CN(C1CCCCC1)S(=O)(=O)c1ccc2c(c1)c(=O)c(C(=O)O)cn2C	none (no result: SARS PLP yeast, Pf growth 48h, NS1 inh, Pf growth 96h, HCV inh)
COc1ccc(CN(CCCN2CCOCC2)C(=O)Nc2cccc(Cl)c2)cc1OC	Pf growth 48h inconclusive, Pf growth 96h 12µM, HCV inh inconclusive
Cc1cc(C(=O)CCl)c(C)n1CCc1ccc(F)cc1	Pf growth 48h inconclusive, Pf growth 96h inconclusive, HCV inh inconclusive (no result: NS1 inh)
CCc1ccc(C(O)(C(C)C)C(CN2CCOCC2)c2ccccc2)cc1 (stereo unspecified)	Pf growth 48h 5.2µM, HCV inh inconclusive
Cc1cccc(N(CC(=O)N2CCCCCC2)S(C)(=O)=O)c1	Pf growth 96h inconclusive
CNCCC(=O)N1c2ccccc2CCc2ccc(NC(=O)OC)cc21	none
CC(C)c1cccc(C(C)C)c1NC(=O)c1ccc(-c2cc(Cl)ccc2Cl)o1	none (no result: SARS PLP yeast, Pf growth 48h, NS1 inh, Pf growth 96h, HCV inh)
Cc1ccccc1C(=O)Nc1ccc(N2CCN(C)CC2)nc1	none (no result: NS1 inh)
O=C(CCOc1ccccc1)Nc1ccnn1C1CCN(C(=O)CCC(F)(F)F)CC1	Pf growth 48h inconclusive, Pf growth 96h 11.7µM
CC1=C(CC(=O)c2ccc(Cl)cc2)C(=O)c2ccccc2C1=O	Pf growth 48h 0.165µM, AMA1 RON2 block 11.9µM, Pf growth 96h inconclusive, HCV inh 4.47µM
CCCCNCC#CCOc1cc(C)ccc1C(C)C	Pf growth 48h inconclusive
COc1cccc(-n2nc(-c3ccnn3-c3cccc(Cl)c3)c(=O)n(C)c2=O)c1	Pf growth 48h inconclusive, Pf growth 96h inconclusive, HCV inh inconclusive
NC(=S)NNC(=O)COc1ccccc1O	none
Cc1noc(/C=C/N(C)C)c1S(=O)(=O)N1CCCC(C(=O)Nc2ccc(F)cc2F)C1 (stereo unspecified)	Pf growth 48h inconclusive, NS1 inh inconclusive, Pf growth 96h inconclusive
CCc1cccc(C)c1NC(=O)CN(C)S(=O)(=O)c1ccc(-c2ccc(=O)[nH]n2)s1	SARS PLP yeast inconclusive, Pf growth 48h inconclusive, Pf growth 96h inconclusive
Cc1ccc(S(=O)(=O)N2CCOCC2)cc1NC(=O)COc1ccc2c(C)cc(=O)oc2c1	Pf growth 48h inconclusive, Pf growth 96h 9.28µM
COc1ccc(NCC(=O)Nc2cccc(S(=O)(=O)N3CCCC3)c2)cc1Cl	HCV inh 10µM (no result: Pf growth 48h, NS1 inh, Pf growth 96h)
Cc1ccc(NC(=O)CCn2c(=O)[nH]c3ccsc3c2=O)cc1F	Pf growth 48h inconclusive
Cc1ccccc1NC(=O)NCCCN1CCN(C)CC1	Pf growth 96h inconclusive
CCN(CC)CCNCC(=O)N1c2ccccc2CCc2ccc(NC(=O)OC)cc21	Pf growth 48h inconclusive, Pf growth 96h inconclusive
CCOc1ccc(C2C(C(=O)OC)=CN(CCOC)C=C2C(=O)OC)cc1	Pf growth 48h inconclusive, Pf growth 96h inconclusive
CC(=O)c1ccc(N=Cc2c(O)n(-c3cc(Cl)ccc3N3CCOCC3)c(=O)c3ccccc23)cc1	Pf growth 48h 0.657µM, NS1 inh inconclusive (no result: Pf growth 96h)
COc1ccc(OC)c(/C=N/NC(=O)c2cnccn2)c1	none
C/C(=C\c1ccccc1)CN1CCN(C)CC1	Pf growth 96h 0.0522µM
COC(=O)c1ccc(CSc2nc(N3CCOCC3)c3c(c2C#N)CC(C)(C)OC3)o1	Pf growth 48h 8.3µM
Oc1ccc2c3c1O[C@H]1c4[nH]c5ccccc5c4C[C@@]4(O)[C@@H](C2)N(CC2CC2)CC[C@]314	Pf growth 48h inconclusive, Pf growth 96h inconclusive, HCV inh inconclusive (no result: SARS PLP yeast, NS1 inh)
CCOC(=O)C1C(=O)C(=O)N(Cc2ccccc2)C1C(=O)OCC (stereo unspecified)	none (no result: SARS PLP yeast, Pf growth 48h, NS1 inh, Pf growth 96h)
CCOC(=O)N1CCC(N2Cc3cccc(C(=O)Nc4ccc(CC)cc4)c3C2=O)CC1	none (no result: Pf growth 48h)
CCN(CC)CCC#CC(O)(c1ccccc1)C1CCCCC1 (stereo unspecified)	Pf growth 48h inconclusive, Pf growth 96h inconclusive
O=C(CSc1nnc2c(n1)[nH]c1ccc(F)cc12)NC1CC1	Pf growth 96h 3.29µM
C=CCn1c(=NC(=O)c2ccccc2[N+](=O)[O-])sc2cc(S(C)(=O)=O)ccc21	Pf growth 48h inconclusive, Pf growth 96h 9.28µM
N#Cc1c(-n2cccc2/C=N/O)sc2c1CCCC2	AMA1 RON2 block inconclusive, Pf growth 96h 15µM
COc1cccc(C2CC(c3cccs3)=NN2C(=O)CCC(=O)O)c1OC (stereo unspecified)	Pf growth 48h inconclusive, NS1 inh inconclusive
CC(C)(C)CN1CCC(Oc2cccc(C(=O)N3CCNC(=O)C3(C)C)c2)CC1	Pf growth 96h 12µM
CCOc1ccccc1NC(=O)CC1Nc2ccccc2NC1=O (stereo unspecified)	Pf growth 48h 2.33µM, NS1 inh inconclusive, Pf growth 96h 3.29µM, HCV inh inconclusive
COc1ccccc1NS(=O)(=O)c1cc(NC(=O)c2ccncc2)ccc1N1CCCC1	Pf growth 48h inconclusive, Pf growth 96h inconclusive, HCV inh inconclusive (no result: NS1 inh)
CCOc1cc(S(=O)(=O)NCc2ccncc2)ccc1Cl	HCV inh inconclusive
COc1ccccc1CNc1ccc(N2CCOCC2)c(C(=O)O)c1	Pf growth 96h 13µM
O=C(NCCN1CCN(c2ccccc2)CC1)Nc1cccc(Br)c1	Pf growth 48h inconclusive, Pf growth 96h inconclusive, HCV inh 14µM
CCOc1ccc(CCNC(=O)COC(=O)c2ccc(C)s2)cc1OCC	Pf growth 96h 10.4µM
C=CCN(c1ccccc1)S(=O)(=O)c1cccc(C(=O)NCC2CCCO2)c1 (stereo unspecified)	HCV inh inconclusive
CCCSc1cc(N2CCOCC2)nc(-c2ccccc2Cl)n1	Pf growth 96h 12µM (no result: Pf growth 48h)
CCCn1c(N)c(N(CCOC)C(=O)c2ccc(S(=O)(=O)N3CCOCC3)cc2)c(=O)[nH]c1=O	none (no result: SARS PLP yeast, Pf growth 48h, NS1 inh, Pf growth 96h)
COCCNc1nnc(SCC(=O)NNC(=O)c2ccc([N+](=O)[O-])cc2)s1	Pf growth 48h inconclusive (no result: NS1 inh)
